# Data taken from the supplement of paper PMC10037445.
# Whole data set: some 2,900 compounds, median “IRF Lucia reporter activity, fold change vs agonist alone” near 0.9, cut for the highest 2% near 2.8. The list comes from a sample in which the highest values are over-represented; it also holds similar structures and randomly drawn compounds.
# Key:
# [1] = system: RAW-Dual; assay: IRF Lucia reporter activity, fold change vs agonist alone; cytotoxicity flag (confluency mask): cytotoxic (confluency <70% of control); higher = enhanced IRF activity
# In short: (§1)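 RAW-Dual macrophages were seeded in DMEM at 50,000 cells/well in 384-well plates, given 50 nL of library stock by pin tool, and given a PRR agonist 1 h later. Plates were held at 37 °C, 5% CO2 for 20 hours, after which supernatant was read for IRF by QuantiLuc luminescence and for NF-κB by QuantiBlue absorbance at 620 nm. Reporter activity is expressed as fold change over wells that received agonist alone. A well was called cytotoxic when IncuCyte confluency fell below 70% of agonist controls in both mask sets.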
# [2] = system: RAW-Dual; assay: IRF Lucia reporter activity, fold change vs agonist alone; higher = enhanced IRF activity; conditions: agonist: MPLA (TLR4) […]
# In short: as §1
# [3] = system: RAW-Dual; assay: IRF Lucia reporter activity, fold change vs agonist alone; cytotoxicity flag (confluency mask): not cytotoxic; higher = enhanced IRF activity
# In short: as §1
# [4] = agonist: 3'3'-cGAMP (STING) 10 ug/mL
# [5] = library stock concentration (final ~1000-fold dilution): 10 mM, cytotoxicity flag (confluency mask): cytotoxic (confluency <70% of control)
# [6] = library stock concentration (final ~1000-fold dilution): 10 mM, cytotoxicity flag (confluency mask): not cytotoxic
smiles,measurement,setting,value
Cc1ccc(C2OC(CO)C(O)C(O)C2O)cc1Cc1ccc(-c2ccc(F)cc2)s1.Cc1ccc(C2OC(CO)C(O)C(O)C2O)cc1Cc1ccc(-c2ccc(F)cc2)s1.O (stereo not given) (library stock concentration (final ~1000-fold dilution): 10 mM),IRF Lucia reporter activity,[1]; [4],0.0212
same,IRF Lucia reporter activity,[1]; agonist: LPS (TLR4) 0.1 ug/mL,0.026
Cc1ccc(C2OC(CO)C(O)C(O)C2O)cc1Cc1ccc(-c2ccc(F)cc2)s1.Cc1ccc(C2OC(CO)C(O)C(O)C2O)cc1Cc1ccc(-c2ccc(F)cc2)s1.O (stereo not given),IRF Lucia reporter activity,[2]; [5],0.0328
Cc1cc2c(F)c(Oc3ncnn4cc(OCC(C)O)c(C)c34)ccc2[nH]1 (stereo not given),IRF Lucia reporter activity,[2]; [6],1.93
Cc1cc2c(F)c(Oc3ncnn4cc(OCC(C)OC(=O)C(C)N)c(C)c34)ccc2[nH]1 (stereo not given),IRF Lucia reporter activity,[2]; [5],2.88
Cc1cc2c(F)c(Oc3ncnn4cc(OCC(C)OC(=O)C(C)N)c(C)c34)ccc2[nH]1 (stereo not given) (library stock concentration (final ~1000-fold dilution): 10 mM),IRF Lucia reporter activity,[1]; [4],0.967
same,IRF Lucia reporter activity,[1]; agonist: LPS (TLR4) 0.1 ug/mL,2.13
COc1cc2c(Oc3ccc4[nH]c(C)cc4c3F)ncnc2cc1OCCCN1CCCC1.O=C(O)/C=C\C(=O)O,IRF Lucia reporter activity,[2]; [5],2.35
COc1cc2c(Oc3ccc4[nH]c(C)cc4c3F)ncnc2cc1OCCCN1CCCC1.O=C(O)/C=C\C(=O)O (library stock concentration (final ~1000-fold dilution): 10 mM),IRF Lucia reporter activity,[1]; [4],0.783
same,IRF Lucia reporter activity,[1]; agonist: LPS (TLR4) 0.1 ug/mL,1.92
Cc1cc2c(F)c(Oc3ncnn4cc(OCC(C)O)c(C)c34)ccc2[nH]1 (stereo not given) (library stock concentration (final ~1000-fold dilution): 10 mM),IRF Lucia reporter activity,[3]; [4],1.01
same,IRF Lucia reporter activity,[3]; agonist: LPS (TLR4) 0.1 ug/mL,1.75
COS(=O)(=O)[O-].Cc1cc2c3c([n+](C)c4ccc(F)cc4c3c1)-c1cc(F)ccc1N2C (library stock concentration (final ~1000-fold dilution): 10 mM),IRF Lucia reporter activity,[3]; [4],1.39
same,IRF Lucia reporter activity,[3]; agonist: LPS (TLR4) 0.1 ug/mL,1.53
CN1CCN(CCCN2c3ccccc3Sc3ccc(Cl)cc32)CC1.O=C(O)/C=C\C(=O)O.O=C(O)/C=C\C(=O)O,IRF Lucia reporter activity,[2]; [5],0.883
CN1CCN(CCCN2c3ccccc3Sc3ccc(Cl)cc32)CC1.O=C(O)/C=C\C(=O)O.O=C(O)/C=C\C(=O)O (library stock concentration (final ~1000-fold dilution): 10 mM),IRF Lucia reporter activity,[1]; [4],0.64
same,IRF Lucia reporter activity,[1]; agonist: LPS (TLR4) 0.1 ug/mL,0.589
O=C(O)C1OC(Oc2cc3oc(-c4ccccc4)cc(=O)c3c(O)c2O)C(O)C(O)C1O (stereo not given) (library stock concentration (final ~1000-fold dilution): 10 mM),IRF Lucia reporter activity,[3]; [4],0.96
same,IRF Lucia reporter activity,[3]; agonist: LPS (TLR4) 0.1 ug/mL,0.958
O=C(O)C1OC(Oc2cc3oc(-c4ccccc4)cc(=O)c3c(O)c2O)C(O)C(O)C1O (stereo not given),IRF Lucia reporter activity,[2]; [6],1.03
CC(C)OC(=O)C(C)NP(=O)(OCC1OC(n2ccc(=O)[nH]c2=O)C(C)(F)C1O)Oc1ccccc1 (stereo not given),IRF Lucia reporter activity,[2]; [6],1.04
CC(C)OC(=O)C(C)NP(=O)(OCC1OC(n2ccc(=O)[nH]c2=O)C(C)(F)C1O)Oc1ccccc1 (stereo not given) (library stock concentration (final ~1000-fold dilution): 10 mM),IRF Lucia reporter activity,[3]; [4],1.04
same,IRF Lucia reporter activity,[3]; agonist: LPS (TLR4) 0.1 ug/mL,0.731
COc1cc2c(NC3CCN(C(C)C)CC3)nc(C3CCCCC3)nc2cc1OCCCN1CCCC1 (library stock concentration (final ~1000-fold dilution): 10 mM),IRF Lucia reporter activity,[1]; [4],0.154
same,IRF Lucia reporter activity,[1]; agonist: LPS (TLR4) 0.1 ug/mL,0.0189
COc1cc2nc(N3CCCC3)nc(NCCCCCN3CCCC3)c2cc1OC (library stock concentration (final ~1000-fold dilution): 10 mM),IRF Lucia reporter activity,[1]; [4],0.313
same,IRF Lucia reporter activity,[1]; agonist: LPS (TLR4) 0.1 ug/mL,2.54
COc1cc2c(NC3CCN(C(C)C)CC3)nc(N3CCC(F)(F)CC3)nc2cc1OCCCN1CCCC1 (library stock concentration (final ~1000-fold dilution): 10 mM),IRF Lucia reporter activity,[1]; [4],0.849
same,IRF Lucia reporter activity,[1]; agonist: LPS (TLR4) 0.1 ug/mL,4.2
COc1cc2c(NC3CCN(C(C)C)CC3)nc(N3CCC(F)(F)CC3)nc2cc1OCCCN1CCCC1,IRF Lucia reporter activity,[2]; [5],0.652
COc1cc2nc(N3CCCC3)nc(NCCCCCN3CCCC3)c2cc1OC,IRF Lucia reporter activity,[2]; [5],0.8
COc1cc2c(cc1O)CCC1C2CCC2(C)C(O)CCC12 (stereo not given) (library stock concentration (final ~1000-fold dilution): 10 mM),IRF Lucia reporter activity,[1]; [4],0.205
same,IRF Lucia reporter activity,[1]; agonist: LPS (TLR4) 0.1 ug/mL,1.03
COc1cc2c(cc1O)CCC1C2CCC2(C)C(O)CCC12 (stereo not given),IRF Lucia reporter activity,[2]; [5],1.31
O=C(NOCCO)c1ccc2cncn2c1Nc1ccc(I)cc1F,IRF Lucia reporter activity,[2]; [6],3.27
Cc1cc(C(=O)NOCCO)c(Nc2ccc(I)cc2F)n(C)c1=O (library stock concentration (final ~1000-fold dilution): 10 mM),IRF Lucia reporter activity,[3]; [4],0.824
same,IRF Lucia reporter activity,[3]; agonist: LPS (TLR4) 0.1 ug/mL,2.13
O=C(NOCC(O)CO)c1cc(Br)c(F)c(F)c1Nc1ccc(I)cc1F (stereo not given),IRF Lucia reporter activity,[2]; [6],2.39
Cn1c(=O)c(F)c(Nc2ccc(I)cc2F)c2c(=O)n(CC(O)CO)cnc21 (stereo not given) (library stock concentration (final ~1000-fold dilution): 10 mM),IRF Lucia reporter activity,[3]; [4],0.517
same,IRF Lucia reporter activity,[3]; agonist: LPS (TLR4) 0.1 ug/mL,0.819
O=C(NOCC(O)CO)c1ccc(F)c(F)c1Nc1ccc(I)cc1F (stereo not given),IRF Lucia reporter activity,[2]; [6],3.52
Cn1c(=O)c(F)c(Nc2ccc(I)cc2F)c2c(=O)n(CC(O)CO)cnc21 (stereo not given),IRF Lucia reporter activity,[2]; [6],1.23
O=C(NOCC(O)CO)c1cc(Br)c(F)c(F)c1Nc1ccc(I)cc1F (stereo not given) (library stock concentration (final ~1000-fold dilution): 10 mM),IRF Lucia reporter activity,[3]; [4],0.713
same,IRF Lucia reporter activity,[3]; agonist: LPS (TLR4) 0.1 ug/mL,2.11
O=C(NOCC1CC1)c1ccc(F)c(F)c1Nc1ccc(I)cc1Cl,IRF Lucia reporter activity,[2]; [6],2.05
O=C(NOCC(O)CO)c1ccc(F)c(F)c1Nc1ccc(I)cc1F (stereo not given) (library stock concentration (final ~1000-fold dilution): 10 mM),IRF Lucia reporter activity,[3]; [4],0.903
same,IRF Lucia reporter activity,[3]; agonist: LPS (TLR4) 0.1 ug/mL,3.61
Cc1cc(C(=O)NOCCO)c(Nc2ccc(I)cc2F)n(C)c1=O,IRF Lucia reporter activity,[2]; [6],2.81
O=C(NOCCO)c1ccc2cncn2c1Nc1ccc(I)cc1F (library stock concentration (final ~1000-fold dilution): 10 mM),IRF Lucia reporter activity,[3]; [4],0.814
same,IRF Lucia reporter activity,[3]; agonist: LPS (TLR4) 0.1 ug/mL,3.65
O=C(NOCC1CC1)c1ccc(F)c(F)c1Nc1ccc(I)cc1Cl (library stock concentration (final ~1000-fold dilution): 10 mM),IRF Lucia reporter activity,[3]; [4],0.525
same,IRF Lucia reporter activity,[3]; agonist: LPS (TLR4) 0.1 ug/mL,2.5
Br.Br.Br.Br.Br.Br.c1ccc(CNCc2ccc(CN3CCCNCCNCCCNCC3)cc2)nc1,IRF Lucia reporter activity,"[2]; library stock concentration (final ~1000-fold dilution): 10 mM water, cytotoxicity flag (confluency mask): not cytotoxic",1.35
Br.Br.Br.Br.Br.Br.c1ccc(CNCc2ccc(CN3CCCNCCNCCCNCC3)cc2)nc1 (library stock concentration (final ~1000-fold dilution): 10 mM water),IRF Lucia reporter activity,[3]; [4],1.07
same,IRF Lucia reporter activity,[3]; agonist: LPS (TLR4) 0.1 ug/mL,0.886
